Experimental data taken from the supplement of paper PMC6555819.

What was measured:
Assay in all cases: PBM binding z-score (relative to random genomic background probes); higher = stronger binding; sequences stand for … in GC…GCGATTGACAGCGTAGAATGAAGG
[1] = test system: RARb homodimer (NR concentration 270 nM)
In short: (§1)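 Regression normalization was applied to scanned fluorescence from custom Agilent 4×180K protein-binding microarrays. Before scanning, arrays were incubated 1 h with ligand-free nuclear receptor dimers, and binding was detected with antibodies against each partner (one per run). Binding z-scores use the random background probes as reference.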

[2] = test system: RARg:RXRa (NR concentration 270 nM, RXRa partner concentration 90 nM)
In short: as §1

[3] = test system: RARg homodimer (NR concentration 270 nM)
In short: as §1

[4] = test system: RXRa DBDmut IVT, anti-RXR (DBD mutation: RXRa K156A/R161A, NR concentration 90 nM)
In short: as §1

[5] = test system: RXRa homodimer (NR concentration 180 nM)
In short: as §1

[6] = test system: THRa:RXRa (NR concentration 90 nM, RXRa partner concentration 90 nM)
In short: as §1

[7] = test system: THRa homodimer (NR concentration 90 nM)
In short: as §1

[8] = test system: VDR:RXRa (NR concentration 270 nM, RXRa partner concentration 90 nM)
In short: as §1

[9] = test system: VDR homodimer (NR concentration 270 nM)
In short: as §1

TATAGAGGGTCAAAGGCCAGAGTACGAATGTCGA
PBM binding z-score [1]: 3.3 | PBM binding z-score [2]: 4.91 | PBM binding z-score [3]: 4.91 | PBM binding z-score [4]: 2.16 | PBM binding z-score [5]: 6.11 | PBM binding z-score [6]: 2.39 | PBM binding z-score [7]: -0.0967 | PBM binding z-score [8]: 3.83 | PBM binding z-score [9]: 1.73

CCTTCTGGGCCAAAGGTCATTGATTCCAATGCTC
PBM binding z-score [1]: 4.44 | PBM binding z-score [2]: 5.8 | PBM binding z-score [3]: 4.73 | PBM binding z-score [4]: 1.41 | PBM binding z-score [5]: 6.15 | PBM binding z-score [6]: 3.44 | PBM binding z-score [7]: 0.658 | PBM binding z-score [8]: 4.59 | PBM binding z-score [9]: 2.23

ACAGACAGGTGAGTGAGGGTAACTCAGCTGGACG
PBM binding z-score [1]: 0.68 | PBM binding z-score [2]: 0.525 | PBM binding z-score [3]: 0.533 | PBM binding z-score [4]: -0.362 | PBM binding z-score [5]: 0.572 | PBM binding z-score [6]: 1.63 | PBM binding z-score [7]: 0.184 | PBM binding z-score [8]: 2 | PBM binding z-score [9]: 0.0737

GCTATTAGTTGAAATGGCAACCGAATGATTCTCG
PBM binding z-score [1]: -0.503 | PBM binding z-score [2]: -0.0997 | PBM binding z-score [3]: 0.311 | PBM binding z-score [4]: 0.893 | PBM binding z-score [5]: -0.164 | PBM binding z-score [6]: -0.279 | PBM binding z-score [7]: -0.241 | PBM binding z-score [8]: -0.304 | PBM binding z-score [9]: 0.0264

CCTCGGAGGAAAACAGGAGGTCAGAGCTGCCAGA
PBM binding z-score [1]: 2.81 | PBM binding z-score [2]: 1.32 | PBM binding z-score [3]: 1.3 | PBM binding z-score [4]: -0.428 | PBM binding z-score [5]: 1.63 | PBM binding z-score [6]: 2.06 | PBM binding z-score [7]: 0.595 | PBM binding z-score [8]: 1.28 | PBM binding z-score [9]: 0.405

ACTAGTTGGTCAGCTGAGTTCACACACAATTCGG
PBM binding z-score [1]: 2.53 | PBM binding z-score [2]: 1.78 | PBM binding z-score [3]: 2.11 | PBM binding z-score [4]: 2.27 | PBM binding z-score [5]: 1.64 | PBM binding z-score [6]: 3.33 | PBM binding z-score [7]: 1.05 | PBM binding z-score [8]: 4.81 | PBM binding z-score [9]: 6.71

GCTGCAAGGTCAGGTTGGTCAGCTAACGGGTACG
PBM binding z-score [1]: 3.9 | PBM binding z-score [2]: 4.56 | PBM binding z-score [3]: 5.49 | PBM binding z-score [4]: 2.04 | PBM binding z-score [5]: 3.72 | PBM binding z-score [6]: 3.26 | PBM binding z-score [7]: 1.48 | PBM binding z-score [8]: 2.81 | PBM binding z-score [9]: 1.23

AGAACGAGGGCACGCCGAGTTGATAGCAGAGTAG
PBM binding z-score [1]: 1.2 | PBM binding z-score [2]: 1.96 | PBM binding z-score [3]: 2.36 | PBM binding z-score [4]: 1.75 | PBM binding z-score [5]: 1.47 | PBM binding z-score [6]: 1.96 | PBM binding z-score [7]: -0.089 | PBM binding z-score [8]: 2.27 | PBM binding z-score [9]: 1.81

TCATATAGGTAAATTCTAGGTGAAAGTCCGATCT
PBM binding z-score [1]: 0.708 | PBM binding z-score [2]: 0.737 | PBM binding z-score [3]: 0.439 | PBM binding z-score [4]: 1.81 | PBM binding z-score [5]: 0.907 | PBM binding z-score [6]: 2.11 | PBM binding z-score [7]: 1.11 | PBM binding z-score [8]: 1.14 | PBM binding z-score [9]: 0.726

ATATGTAGGTTACATACGGGTCATTCAGGCTATG
PBM binding z-score [1]: 2.71 | PBM binding z-score [2]: 4.44 | PBM binding z-score [3]: 2.41 | PBM binding z-score [4]: 0.906 | PBM binding z-score [5]: 3.48 | PBM binding z-score [6]: 2.73 | PBM binding z-score [7]: 0.593 | PBM binding z-score [8]: 4.14 | PBM binding z-score [9]: 2.29

TCGAGTTGGTTAGGGGCATTCAGAATGGCGTCGA
PBM binding z-score [1]: 0.661 | PBM binding z-score [2]: -0.158 | PBM binding z-score [3]: -0.398 | PBM binding z-score [4]: 1.95 | PBM binding z-score [5]: 0.163 | PBM binding z-score [6]: 0.835 | PBM binding z-score [7]: 0.169 | PBM binding z-score [8]: 1.84 | PBM binding z-score [9]: 3.32

TCATATAGGTAATACAGGTGATAGTCGGCATCTA
PBM binding z-score [1]: 0.0336 | PBM binding z-score [2]: 0.618 | PBM binding z-score [3]: 0.526 | PBM binding z-score [4]: 1.57 | PBM binding z-score [5]: 0.945 | PBM binding z-score [6]: 0.371 | PBM binding z-score [7]: 0.0861 | PBM binding z-score [8]: 1.04 | PBM binding z-score [9]: -0.0181

TCTCGGAGGACACGAAGGTCAGAGCGTTCCAGAG
PBM binding z-score [1]: 3.79 | PBM binding z-score [2]: 3.32 | PBM binding z-score [3]: 3.84 | PBM binding z-score [4]: 0.548 | PBM binding z-score [5]: 1.94 | PBM binding z-score [6]: 2.99 | PBM binding z-score [7]: 0.835 | PBM binding z-score [8]: 2.42 | PBM binding z-score [9]: 1.2

TCGAGTAGGTTACCAATGGGGCATTCATCTTTCT
PBM binding z-score [1]: 0.835 | PBM binding z-score [2]: 1.03 | PBM binding z-score [3]: 0.586 | PBM binding z-score [4]: 0.151 | PBM binding z-score [5]: 0.759 | PBM binding z-score [6]: 0.223 | PBM binding z-score [7]: -0.282 | PBM binding z-score [8]: 0.117 | PBM binding z-score [9]: -0.179

TCTTGTAGTTCAATAGAGGTTAAGAAAGTGCGCT
PBM binding z-score [1]: 2.27 | PBM binding z-score [2]: 2 | PBM binding z-score [3]: 2 | PBM binding z-score [4]: 2.27 | PBM binding z-score [5]: 2.15 | PBM binding z-score [6]: 3.61 | PBM binding z-score [7]: 0.104 | PBM binding z-score [8]: 3.41 | PBM binding z-score [9]: 1.59

AGAATGAGGTTATACGTAGAGCAGGGAAGAAAGT
PBM binding z-score [1]: 0.854 | PBM binding z-score [2]: 1.69 | PBM binding z-score [3]: 0.941 | PBM binding z-score [4]: 1.58 | PBM binding z-score [5]: 2.1 | PBM binding z-score [6]: 2.19 | PBM binding z-score [7]: 0.488 | PBM binding z-score [8]: 1.23 | PBM binding z-score [9]: 0.731

GCCATTAGTTGAAAGGGCAACCGAATGATTCTCG
PBM binding z-score [1]: 2.22 | PBM binding z-score [2]: 1.54 | PBM binding z-score [3]: 1.32 | PBM binding z-score [4]: 0.641 | PBM binding z-score [5]: 1.24 | PBM binding z-score [6]: 0.595 | PBM binding z-score [7]: -0.31 | PBM binding z-score [8]: 0.274 | PBM binding z-score [9]: -0.125

TCGAGTAGGTTAGTCGGGGCACTCAGCCAACATA
PBM binding z-score [1]: 0.461 | PBM binding z-score [2]: 0.0814 | PBM binding z-score [3]: -0.0518 | PBM binding z-score [4]: 0.105 | PBM binding z-score [5]: 0.249 | PBM binding z-score [6]: 1.35 | PBM binding z-score [7]: -0.252 | PBM binding z-score [8]: 1.2 | PBM binding z-score [9]: 0.195

GCTCGGAGAACAAGGTCAGAGCTTTGTCCGTAGA
PBM binding z-score [1]: 2.36 | PBM binding z-score [2]: 2.39 | PBM binding z-score [3]: 2.24 | PBM binding z-score [4]: 0.418 | PBM binding z-score [5]: 2.16 | PBM binding z-score [6]: 2.58 | PBM binding z-score [7]: 0.95 | PBM binding z-score [8]: 1.5 | PBM binding z-score [9]: 0.151

CCGACTGGGGCATCAGGTTACCATAAGCCAGCCC
PBM binding z-score [1]: 0.867 | PBM binding z-score [2]: 0.461 | PBM binding z-score [3]: 0.586 | PBM binding z-score [4]: -0.734 | PBM binding z-score [5]: 0.214 | PBM binding z-score [6]: 0.994 | PBM binding z-score [7]: 0.484 | PBM binding z-score [8]: -0.451 | PBM binding z-score [9]: -0.423

TGACCAAGGTGAAGGTCGTTGATCCCTCTGTAGA
PBM binding z-score [1]: 1.87 | PBM binding z-score [2]: 1.64 | PBM binding z-score [3]: 1.25 | PBM binding z-score [4]: -0.322 | PBM binding z-score [5]: 1.84 | PBM binding z-score [6]: 2.37 | PBM binding z-score [7]: 0.58 | PBM binding z-score [8]: 1.43 | PBM binding z-score [9]: 0.744

CAAACTAGGTCAAGGTCAAAATCGGTTTGTGCCA
PBM binding z-score [1]: 4.77 | PBM binding z-score [2]: 5.74 | PBM binding z-score [3]: 6.36 | PBM binding z-score [4]: 2.64 | PBM binding z-score [5]: 5.55 | PBM binding z-score [6]: 4.32 | PBM binding z-score [7]: 3.13 | PBM binding z-score [8]: 4.7 | PBM binding z-score [9]: 3.88

CCAGACAGGTGAGAAGGTAACTCAACCTCGATTA
PBM binding z-score [1]: 0.715 | PBM binding z-score [2]: 0.716 | PBM binding z-score [3]: 0.698 | PBM binding z-score [4]: 0.0591 | PBM binding z-score [5]: 0.59 | PBM binding z-score [6]: 0.724 | PBM binding z-score [7]: 0.31 | PBM binding z-score [8]: 0.0485 | PBM binding z-score [9]: -0.0105

ATCGTAAGGTCGAGGTGAGTATAGAGAAAGGGAA
PBM binding z-score [1]: 2.13 | PBM binding z-score [2]: 3 | PBM binding z-score [3]: 3.23 | PBM binding z-score [4]: 1.49 | PBM binding z-score [5]: 2.55 | PBM binding z-score [6]: 3.43 | PBM binding z-score [7]: 2.18 | PBM binding z-score [8]: 1.99 | PBM binding z-score [9]: 0.892
